Structures are written as SMILES. Screen size: about 140,000 compounds; about 240 (0.17%) were called active. Inconclusive results (about 9%) are left out. Calls follow the shape of the dose curve; as a rule, active = well fitted inhibition curve with a large enough effect; inconclusive = small, poorly fitted or top-dose-only effect; inactive = no such curve, though single readings can be large or run the other way. Shown is part of a subset that was picked to be rich in actives. Where a call stands in place of a potency, no number is given.
Potency is read from the fitted curve at half-maximal effect.

A short description of this assay: Primary qHTS assay for inhibitors of alpha-synuclein gene (SNCA) expression. Also: nearly all actives have a fitted effect of over 45% in size. Particulars: HEK-293 SNCA-luciferase knock-in, luminescence, 24 h; series mostly up to 57.2 µM. In general terms: qHTS replaces the single test concentration by a dilution series.
On to `Cc1ccc(-c2ccccc2CN2CCN(C(=O)NC(C)C)CC2)cc1Cl`, for which the Potency result was “inactive”.
With `CCc1cccc2c(C(CC(=O)NC(C)CC)c3cccc(OC)c3)c[nH]c12` (stereo not drawn) the entry was “inactive”; with `CCN1C(=O)c2ccccc2Sc2ccc(NC(=O)Cc3ccc(OC)cc3)cc21`, “inactive”.
In the case of `COc1ccc(CN2CCN(c3ccccc3)CC2C)c(OC)c1OC` (stereo not drawn) it was “inactive”; in that of `Cc1ccc(C(=O)N2CCC(N3CC4CC(C3)[C@H]3CCCC(=O)N3C4)CC2)s1` (stereo partly drawn), “inactive”.
With `O=C(c1n[nH]c2c1CCCC2)N1CCC2(CC1)NC(=O)N(c1ccc(F)cc1)N2` the entry was “inactive”; with `COc1ccc(OCC2CCN(CC3(O)CCCNC3)CC2)cc1` (stereo not drawn), “inactive”.
Consider `CC1=C(C(=O)N(C)C)C(c2ccc(Cl)cc2)N2C(CC(=O)NCc3ccco3)=CSC2=N1` (stereo not drawn), for which the Potency result is “inactive”.
In the case of `O=C(NCc1cccc(F)c1)c1c[nH]c2ncccc12` it was “inactive”; in that of `Cc1ccccc1CN1Cc2nc(NCc3ccncc3)ccc2OCC1=O`, “inactive”.
In the case of `O=S(=O)(c1cccc(F)c1)N1CC[C@@H]2COCCN(Cc3cccnc3)[C@@H]2C1` it was “inactive”.
In the case of `CC(C)NC(=O)C1(CCO)CCN(c2ncccn2)C1` (stereo not drawn) it was “inactive”; in that of `C[C@H](C(=O)N1Cc2ccccc2CC2(CCN(Cc3ccncc3)CC2)C1)c1ccccc1`, “inactive”; in that of `Cn1ncc2c(C(=O)NCc3cccs3)cc(-c3ccc(Cl)nc3)nc21`, “inactive”.
Take `CC1(c2cccnc2)N(CCOc2ccccc2)C(=O)OC12CCN(C(=O)c1cccc(Cl)c1)CC2` (stereo not drawn): the Potency entry is “inactive”.
In the case of `Cc1ccc(-c2noc([C@@H]3C[C@@H](O)CN3Cc3cccc(C#N)c3)n2)cc1F` it was “inactive”.
For `CCN(CC)C(=O)CSc1nc2ccsc2c(=O)n1Cc1ccccc1Cl`, the Potency entry is “inactive”.
In the case of `CC(=O)N1CCN(C(=O)c2ccc3nc(-c4ccncc4)oc3c2)CC1`, the Potency entry is “inactive”.
With `COc1ccc(-c2cc(N3CCCC(NC(=O)c4cccc(Cl)c4)C3)n[nH]2)cc1` (stereo not drawn) the entry was “inactive”.
In the case of `CC(=O)Nc1cccc(-c2cn(C)c(=O)n3cc(COc4ccnn4C)nc23)c1` it was “inactive”; in that of `COC(=O)c1cccc(NC(=O)N2CCc3c(nc4cc(-c5ccccc5)[nH]n4c3=O)C2)c1`, “inactive”.
With `c1cc(-c2nc3ccncc3[nH]2)ccn1` the entry was “inactive”; with `CCCCn1c(=O)c(C(=O)N2CCN(C(=O)c3ccccc3)CC2)nc2cccnc21`, “inactive”; with `Cn1nc(C2CC2)cc1NC(=O)c1ccc(C(F)(F)F)cc1`, “inactive”.
In the case of `O=C(Nc1ccc([C@H]2OCC(=O)N(Cc3ccc(F)cc3)[C@@H]2CO)cc1)c1cccnc1`, the Potency result is “inactive”.
With `O=C(CSc1nccn1-c1ccc(F)cc1)Nc1cccc2ccccc12` the entry was “inactive”; with `O=C(C1CCC(Cn2c(=O)c3sccc3n(Cc3ccccc3F)c2=O)CC1)N1CCCCC1` (stereo not drawn), 25.1 µM (active).
`Cc1ccc(CN2CCOc3cc([S+](=O)([O-])N(C)C)ccc3C2)c(F)c1`: the Potency result is “inactive”.
Take `O=C(NCCc1ccccn1)c1ccc2c(c1)N(S(=O)(=O)c1ccccc1)CC2`: the Potency result is “inactive”.
For `N#Cc1cccc(-c2c(C(=O)NCCc3ccccc3)nc3sccn23)c1`, the Potency result is “inactive”.
As for `COc1cccc(CNC(=O)N2CCCC3(C2)Nc2cccnc2NC3=NC2CCCC2)c1` (stereo not drawn), the Potency entry was “inactive”.
In the case of `CCOc1ccc(NC(=O)CSc2ncnc3c2sc2ccccc23)cc1` it was “inactive”; in that of `COc1cccc(CC(=O)NC2CCN(c3cc(-c4ccc(F)cc4)[nH]n3)C2)c1` (stereo not drawn), “inactive”.
In the case of `Cc1cccc(C(=O)N2CCC3(CC2)CC(CC(=O)NCc2ccncc2)CCO3)c1` (stereo not drawn) it was “inactive”.
In the case of `Cc1ccc(CNC(=O)c2ccc3c(c2)CN(Cc2cccnc2Cl)CCO3)cc1` it was “inactive”; in that of `CCOc1cccc(CN2CCC3(CC2)CN(C)CC3COC)c1` (stereo not drawn), “inactive”; in that of `COc1ccccc1-n1c(=O)c(C(=O)N2CCN(C(=O)Cc3ccc(F)cc3)CC2)nc2cccnc21`, “inactive”.
Consider `Fc1ccc(-c2ccnc3nc(C4CCC4)nn23)cc1`, for which the Potency entry is “inactive”.
In the case of `Cc1ccc(CNC(=O)CSc2c3c(nc4cc(Cl)ccc24)CCCC3)cc1` it was “inactive”; in that of `COc1ccc(-c2ccc3c(n2)CN(CCOc2ccccc2)C(=O)CO3)cc1F`, “inactive”.
With `CC(C)CN(CC1CN(C(=O)Cc2cccs2)CCO1)C(=O)c1cccc2ccccc12` (stereo not drawn) the entry was “inactive”; with `COc1ccc2[nH]cc(CCNc3cc(-c4ccccc4CN(C)C)ncn3)c2c1`, “inactive”.
In the case of `CCOC(=O)C1(Cc2ccc(F)cc2F)CCCN(Cc2cccc(OC)c2O)C1` (stereo not drawn) it was “inactive”.
`COc1ccc(-c2ncc3c(n2)OCCN(CC2CC2)C3=O)cc1`: the Potency result is “inactive”.
With `CCOc1ccc(NC(=O)CSc2c3c(nc4ccccc24)CCCC3)cc1` the figure was 28.2 µM (active).
On to `CCOc1cccc(CN2CCC(Oc3ccc(-c4noc(C5CC5)n4)cc3)C2)c1` (stereo not drawn), for which the Potency result is “inactive”.
Regarding `CCCS(=O)(=O)N1CCC(CCOC)(NC(=O)NCC)CC1`, the Potency result is “inactive”.
In the case of `O=C1[C@@H]2C[C@@H](O)CN2C2(CN(C3CCC3)C2)C(=O)N1Cc1ccccc1` it was “inactive”; in that of `CC(C)CNC(=O)C1CCCN(c2nccc(Nc3ccccc3F)n2)C1` (stereo not drawn), “inactive”.
With `O=C(Cc1ccccn1)N1CCC(C(=O)N2CCC(N3CCCC3=O)CC2)CC1` the entry was “inactive”; with `COc1ccccc1-c1[nH]nc2ncc(-c3cccc(CO)c3)nc12`, “inactive”.
In the case of `COCCOCC1(CNS(=O)(=O)c2c(C)noc2C)C[C@@H](O)[C@@H](O)C1` (stereo partly drawn) it was “inactive”; in that of `O=C(C1CCC1)N1CCC(O)(c2csc(CN3CCc4ccccc4C3)n2)CC1`, “inactive”.
With `O=C(NCCc1ccccc1)c1ccc2nnc(C3CCCC3)n2c1`, the Potency entry is “inactive”.
Regarding `CN(C)c1ccc(CN[C@H]2[C@H](O)[C@@H](N3CCC(Cc4ccccc4)CC3)[C@@H]3OC[C@H]2O3)cc1`, the Potency entry is “inactive”.
With `COc1cccc(-c2ccc(C(=O)N3CCC(C(=O)NCc4cccs4)CC3)cc2)c1` the entry was “inactive”.
Take `O=S(=O)(c1ccccc1)N1CCC(F)(c2nc(Cc3ccccc3)no2)CC1`: the Potency result is “inactive”.
`CCCn1c(NCc2ccc(N(CC)CC)cc2)nc2ccccc21`: the Potency is 17.8 µM (active).
As for `COc1ccc(NC(=O)[C@@H]2C[C@@H](c3ccc(F)cc3)N(CCOc3ccccc3)C2)cn1`, the Potency entry is “inactive”.
In the case of `O=C(NCCc1ccccc1)C1=NO[C@@H]2CN(Cc3ccc(F)cc3)C[C@H]12` it was “inactive”; in that of `COc1ccc(C(=O)N2CCCC2C(=O)N2CCCC2c2nc3ccncc3[nH]2)cc1` (stereo not drawn), “inactive”.
`Cc1cccc(OCCc2noc(C3CCCN(Cc4ccccc4C#N)C3)n2)c1` (stereo not drawn): the Potency result is “inactive”.
With `COc1ccc(-c2nc3ccncc3[nH]2)cc1` the figure was 10 µM (active).

The record behind these values is PubChem BioAssay AID1671194 (National Center for Advancing Translational Sciences (NCATS), 2021).
